Results filed as inconclusive are left out. Active and inactive are the calls of the source. Unless noted, the call rests on the fitted dose curve; in most records, active means well fitted curve in the direction sought with a large enough effect; inconclusive means small, poorly fitted or top-dose-only effect, or another doubt; inactive means no such curve, though single readings can be large; an effect the other way counts as inactive or inconclusive.
Legend:
[1] = biological target: Cytochrome P450 2C9 (Homo sapiens) (UniProt P11712); test: Cytochrome P450 family 2 subfamily C member 9 (CYP2C9) small molecule antagonists: luciferase biochemical (cell-free) qHTS assay (AID 1645842; active means well fitted curve in the direction sought with a large enough effect in the repeat runs; an effect the other way counts as inactive or inconclusive; further: nearly all actives have a fitted effect of over 55% in size; further: potency means the concentration at half of the fitted maximal effect)
Cytochrome P450 2C9 (Homo sapiens), sequence (P11712 whole entry, looked up): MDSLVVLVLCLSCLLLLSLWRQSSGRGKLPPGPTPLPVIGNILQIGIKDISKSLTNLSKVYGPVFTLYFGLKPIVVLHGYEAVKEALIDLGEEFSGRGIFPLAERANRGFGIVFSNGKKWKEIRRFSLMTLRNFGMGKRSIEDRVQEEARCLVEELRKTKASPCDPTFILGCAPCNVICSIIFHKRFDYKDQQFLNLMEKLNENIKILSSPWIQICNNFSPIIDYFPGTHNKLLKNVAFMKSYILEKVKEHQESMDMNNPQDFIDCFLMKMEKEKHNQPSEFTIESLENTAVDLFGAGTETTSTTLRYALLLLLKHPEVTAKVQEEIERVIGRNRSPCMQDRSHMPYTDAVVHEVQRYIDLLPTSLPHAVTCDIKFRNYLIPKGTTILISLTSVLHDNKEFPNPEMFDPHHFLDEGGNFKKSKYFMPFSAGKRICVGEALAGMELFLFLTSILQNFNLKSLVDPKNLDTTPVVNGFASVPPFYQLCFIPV
Summary of the method: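 Luminescence, after 20 min with luciferin detection reagent, reflected CYP2C9 turnover during a 1 h NADPH-driven reaction at 37C. Enzyme-substrate mix contained 0.4% bovine serum albumin and was preincubated with compound 10 min at room temperature.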

[2] = Primary redox qHTS assay for identification of artifact compounds. (AID 1845223);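 further: 0% = DMSO and 100% = reference compound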
Summary of the method: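 Amplex Red (25 uM) and HRP (250 mU/mL) in HBSS, with compounds for 15 min, then 250 uM DTT for 30 min, room temperature, dark. Fluorescence 525/598 nm read; normalized to DMSO and 10 uM DA3003; Hill fit.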

CAOV3 = test: Primary qHTS to identify gynecologic anti-cancer compounds using libraries of approved drugs and bioactive compounds (AID 1345084); conditions: Gynecologic cancer cell panel viability, ATPlite luminescence, 48 h; series mostly up to 57.5 µM; further: nearly all actives have a fitted effect of over 55% in size; further: potency means the concentration at half of the fitted maximal effect
Summary of the method: (§1)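 48 h compound exposure at 37 C, 5% CO2; five-point qHTS. ATPlite luminescence readout of cell ATP.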

SKOV3 = test: as above; conditions: Gynecologic cancer cell panel viability, ATPlite luminescence, 48 h; series mostly up to 57.5 µM
Summary of the method: as §1

[3] = biological target: Catechol O-methyltransferase (Homo sapiens) (UniProt P21964); test: Confirmatory Screen for Target Class Profiling of Small Molecule Inhibitors of Methyltransferases (AID 1745852; calls by dose curve; on activity change, negative = inhibition: on the % scale 0 is the no-effect control and ±100 the full control effect); conditions: MTase-Glo luminescence, SAH detection, recombinant enzyme; measured here: COMT max response; stronger effect = lower value
Catechol O-methyltransferase (Homo sapiens), sequence (P21964 whole entry, looked up): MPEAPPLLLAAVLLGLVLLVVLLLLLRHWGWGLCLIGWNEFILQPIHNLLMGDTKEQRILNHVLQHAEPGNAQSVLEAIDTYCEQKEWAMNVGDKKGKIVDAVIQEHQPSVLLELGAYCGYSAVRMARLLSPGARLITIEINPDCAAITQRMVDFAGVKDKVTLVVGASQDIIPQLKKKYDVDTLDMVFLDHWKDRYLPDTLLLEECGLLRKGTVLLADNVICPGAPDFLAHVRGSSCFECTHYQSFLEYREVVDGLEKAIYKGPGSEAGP

[4] = biological target: Guanidinoacetate N-methyltransferase (Homo sapiens) (UniProt Q14353); test: as above; conditions: activity change, negative = inhibition: at 57.3 µM (top of the series) unless noted
[5] = biological target: Nicotinamide N-methyltransferase (Homo sapiens) (UniProt P40261); test: as above; conditions: MTase-Glo luminescence, SAH detection, recombinant enzyme; measured here: NNMT max response; stronger effect = lower value
Nicotinamide N-methyltransferase (Homo sapiens), sequence (P40261 whole entry, looked up): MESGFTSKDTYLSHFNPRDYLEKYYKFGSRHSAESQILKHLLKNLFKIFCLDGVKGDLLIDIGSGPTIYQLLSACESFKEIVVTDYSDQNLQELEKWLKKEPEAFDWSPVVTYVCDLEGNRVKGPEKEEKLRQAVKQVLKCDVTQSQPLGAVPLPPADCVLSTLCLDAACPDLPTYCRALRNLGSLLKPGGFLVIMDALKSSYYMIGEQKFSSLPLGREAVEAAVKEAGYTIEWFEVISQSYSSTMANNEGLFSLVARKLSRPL

[6] = biological target: Phenylethanolamine N-methyltransferase (Homo sapiens) (UniProt P11086); test: as above; conditions: MTase-Glo luminescence, SAH detection, recombinant enzyme; measured here: PNMT max response; stronger effect = lower value
Phenylethanolamine N-methyltransferase (Homo sapiens), sequence (P11086 whole entry, looked up): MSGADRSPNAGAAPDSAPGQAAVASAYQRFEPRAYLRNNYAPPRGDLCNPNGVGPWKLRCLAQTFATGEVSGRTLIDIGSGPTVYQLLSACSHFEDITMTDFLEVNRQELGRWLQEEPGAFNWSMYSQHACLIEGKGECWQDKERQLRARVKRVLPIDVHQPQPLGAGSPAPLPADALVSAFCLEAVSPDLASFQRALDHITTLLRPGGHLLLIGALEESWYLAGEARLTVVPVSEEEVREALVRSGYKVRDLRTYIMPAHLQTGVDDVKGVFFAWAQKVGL

[7] = tested on: Zika virus NS2B-NS3 protease (linked construct); test: Confirmatory screen NINDS AMC qHTS for Zika virus inhibitors (AID 1347152); further: potency means the concentration at half of the fitted maximal effect; nearly all actives have a fitted effect of over 70% in size
Summary of the method: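 Concentration-response confirmation used the NINDS linked protease (NS2B hydrophilic domain joined to NS3 protease domain), 1 nM, with a 15-min compound preincubation. Substrate, Nle-KRR-AMC at 10 microM, was read by UV fluorescence before and after 15 min.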

[8] = Confirmatory screen NINDS Rhodamine qHTS for Zika virus inhibitors (AID 1347161); further: nearly all actives have a fitted effect of over 60% in size; further: potency means the concentration at half of the fitted maximal effect;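 on activity change, negative = inhibition: purified Zika NS2B-NS3 protease with linked NS2B cofactor domain and Rhodamine110 peptide substrate; plate controls were no-inhibitor control for no effect and no-enzyme control for full effect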
Summary of the method: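 Enzyme (25 nM, linked NS2B-NS3) was preincubated 15 min with compound in 10 mM Tris-HCl pH 8.0, 0.01% Tween 20. Rhodamine110 substrate (1.5 microM) was then added and fluorescence read at start and after 15 min.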

[9] = Tertiary RLuc qRT-PCR qHTS assay for Zika virus inhibitors (AID 1347169); further: nearly all actives have a fitted effect of over 55% in size; further: potency means the concentration at half of the fitted maximal effect; on activity change, negative = inhibition: top concentration of the series differs between compounds; on the % scale 0 is the no-effect control and ±100 the full control effect
Summary of the method: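 Inhibition of ZIKV-RLuc replication in Vero cells, read as Renilla luminescence 1-1.5 hrs after live-cell substrate addition, following 48-72 hrs infection at MOI 1-2 in presence of compound.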

[10] = biological target: Cytochrome P450 2D6 (Homo sapiens) (UniProt P10635); test: Cytochrome P450 family 2 subfamily D member 6 (CYP2D6) small molecule antagonists: luciferase biochemical (cell-free) qHTS assay (AID 1645840; active means well fitted curve in the direction sought with a large enough effect in the repeat runs; an effect the other way counts as inactive or inconclusive; further: nearly all actives have a fitted effect of over 55% in size; further: potency means the concentration at half of the fitted maximal effect; on activity change, negative = inhibition: on the % scale 0 is the no-effect control and ±100 the full control effect)
Cytochrome P450 2D6 (Homo sapiens), sequence (P10635 whole entry, looked up): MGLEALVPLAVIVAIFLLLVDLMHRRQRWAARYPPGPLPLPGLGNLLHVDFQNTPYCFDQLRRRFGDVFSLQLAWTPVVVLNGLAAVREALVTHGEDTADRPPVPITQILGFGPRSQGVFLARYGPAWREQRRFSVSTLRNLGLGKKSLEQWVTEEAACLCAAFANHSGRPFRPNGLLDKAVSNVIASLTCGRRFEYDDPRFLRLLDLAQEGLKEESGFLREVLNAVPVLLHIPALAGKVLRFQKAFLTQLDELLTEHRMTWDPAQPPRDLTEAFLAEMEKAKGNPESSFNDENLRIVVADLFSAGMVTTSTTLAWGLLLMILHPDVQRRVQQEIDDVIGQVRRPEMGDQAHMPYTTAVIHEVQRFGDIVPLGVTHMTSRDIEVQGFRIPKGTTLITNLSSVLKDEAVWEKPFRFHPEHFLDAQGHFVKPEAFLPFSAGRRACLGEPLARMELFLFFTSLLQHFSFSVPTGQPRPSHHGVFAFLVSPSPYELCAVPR
Summary of the method: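 P450-Glo luminescent screen: recombinant CYP2D6 enzyme–proluciferin substrate mix preincubated with compound 10 min at room temperature, then NADPH regeneration added for 1 h at room temperature. Detection reagent added for 20 min; luciferin light read as relative luminescence units.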

[11] = biological target: N-terminal Xaa-Pro-Lys N-methyltransferase 1 (Homo sapiens) (UniProt Q9BV86); test: Confirmatory qHTS for Inhibitors of N-terminal methyltransferase 1 (NTMT1): MTaseGlo Assay (AID 1645874); further: potency means the concentration at half of the fitted maximal effect; nearly all actives have a fitted effect of over 65% in size
N-terminal Xaa-Pro-Lys N-methyltransferase 1 (Homo sapiens), sequence (Q9BV86 whole entry, looked up): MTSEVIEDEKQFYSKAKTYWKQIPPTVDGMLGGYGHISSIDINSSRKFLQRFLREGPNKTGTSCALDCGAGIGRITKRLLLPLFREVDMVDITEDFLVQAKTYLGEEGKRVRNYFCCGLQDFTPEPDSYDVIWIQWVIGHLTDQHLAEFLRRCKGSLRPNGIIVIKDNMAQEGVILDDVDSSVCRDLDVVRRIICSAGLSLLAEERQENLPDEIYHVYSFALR
Summary of the method: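 Preincubation of NTMT1 (125 nM) plus SAM (100 uM) with test compounds lasted 15 min; methylation of 1 uM SPKRIA then proceeded 30 min in the dark at room temperature. Luciferase signal reported SAH produced.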

NIH3T3 = test: Cytotoxic Profiling of Annotated Libraries Using Quantitative High-Throughput Screening (AID 1296008); conditions: Five cell lines viability, CellTiter-Glo ATP luminescence, 48-72 h; max response: stronger effect = lower value; further: nearly all actives have a fitted effect of over 60% in size; further: potency means the concentration at half of the fitted maximal effect; on max response: on the % scale 0 is the no-effect control and ±100 the full control effect
Summary of the method: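 Compounds were pin-transferred onto cells and incubated 48 or 72 hr at 37 degree Celsius, 95% humidity. CellTiter-Glo was added, plates sat 10 min at room temperature, then ATP-coupled luminescence was imaged as the viability read-out.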

[12] = P-glycoprotein substrates identified in KB-8-5-11 adenocarcinoma cell line, qHTS therapeutic library screen (AID 1346987); further: potency means the concentration at half of the fitted maximal effect; nearly all actives have a fitted effect of over 65% in size
Summary of the method: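 KB-8-5-11: colchicine-selected sub-line of KB-3-1 over-expressing P-gp; assay medium lacked colchicine. 72 h drug exposure at 37 degree C, CellTiter-Glo.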

[13] = qHTS drug screen for cell cycle checkpoint inhibitors in PARPi-resistant BRCA-mutant ovarian cancer cell lines. (AID 1963452; calls by dose curve); conditions: PEO1/OlaR viability, CellTiter-Glo luminescence, 96 h, stronger effect = lower value
Summary of the method: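 PEO1, PEO4 and PEO1/OlaR ovarian cancer cells, 600 per well, exposed 96 h at 37C to a dilution series. Viability read by CellTiter-Glo luminescence, normalized to DMSO and empty wells; activity summarized as Z-AUC.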

## CNc1cc(OC)c(C(=O)N[C@@H]2CCN(Cc3ccccc3)[C@@H]2C)cc1Cl
[1]
  Potency: 8.49 µM (active)
[2]
  Potency: inactive
CAOV3
  Potency: inactive
SKOV3
  Potency: inactive

## Cc1cc(C)c(NC(=O)N(Cc2ccc3c(c2)Cc2ccccc2-3)C2CCCCCC2)c(C)c1
[1]
  Potency: 6.01 µM (active)
[3]
  activity: -9.37%
[4]
  activity change, negative = inhibition: -11.3%
[5]
  activity: -15.8%
[6]
  activity: -14.1%
[2]
  Potency: inactive
CAOV3
  Potency: inactive
SKOV3
  Potency: inactive

## COc1cc(-c2cc(-c3cccc(O)c3)cnc2N)cc(OC)c1OC
[1]
  Potency: 0.849 µM (active)
[2]
  Potency: inactive
CAOV3
  Potency: inactive

## C[N+]1(C)[C@@H]2CC[C@H]1CC(OC(=O)C(O)c1ccccc1)C2 (stereo partly drawn)
[2]
  Potency: inactive
CAOV3
  Potency: inactive
SKOV3
  Potency: inactive

## CCCCOc1ccc(-c2cncc(C(=O)NCc3cccnc3N3CCOCC3)c2)cc1Cl
[1]
  Potency: 3.01 µM (active)
CAOV3
  Potency: inactive
SKOV3
  Potency: inactive

## CS(=O)(=O)c1ccc(-c2cn3ccccc3n2)cc1
[7]
  Potency: 21.5 µM (active)
[8]
  Potency: inactive
[9]
  Potency: inactive
[10]
  Potency: 5.49 µM (active)
[1]
  Potency: 13.8 µM (active)
[11]
  Potency: 9.55 µM (active)
CAOV3
  Potency: 10 µM (active)
SKOV3
  Potency: 8.91 µM (active)

## COc1ccc(C2(CNC(=O)[C@](C)(Cc3c[nH]c4ccccc34)NC(=O)Nc3ccc([N+](=O)[O-])cc3)CCCCC2)nc1
[1]
  Potency: 2.68 µM (active)
CAOV3
  Potency: inactive

## COc1ccc(NS(=O)(=O)c2sc3ccc(Cl)cc3c2C)cc1N1CCNCC1
[10]
  Potency: 23.9 µM (active)
[2]
  Potency: inactive
CAOV3
  Potency: inactive
SKOV3
  Potency: inactive

## CO[C@@H]1[C@@H](O[C@H]2O[C@@H](C)[C@H](O[C@@H]3C[C@](C)(O)[C@H](O)[C@@H](C)O3)[C@@H](N(C)C)[C@@H]2O)[C@@H](CC=O)C[C@@H](C)[C@@H](O[C@H]2CC[C@H](N(C)C)[C@H](C)O2)/C=C/C=C/C[C@@H](C)OC(=O)C[C@H]1O
CAOV3
  Potency: inactive
SKOV3
  Potency: inactive

## Cc1nnsc1C(=O)Nc1ccc(-n2nc(C(F)(F)F)cc2C(F)(F)F)cc1
[10]
  Potency: 10.7 µM (active)
[1]
  Potency: 15.1 µM (active)
[2]
  Potency: inactive
CAOV3
  Potency: inactive
SKOV3
  Potency: inactive

## CN(CC(=O)N(Cc1ccc(C2CCCCC2)cc1)c1ccc(C(=O)O)cc1)S(=O)(=O)c1c(F)c(F)c(F)c(F)c1F
[7]
  Potency: 19.7 µM (active)
[8]
  Potency: 2.78 µM (active)
[9]
  Potency: 7.39 µM (active)
[1]
  Potency: 16.9 µM (active)
[2]
  Potency: inactive
NIH3T3
  Potency: 6.51 µM (active)
CAOV3
  Potency: 25.1 µM (active)
SKOV3
  Potency: 31.6 µM (active)

## C[C@@H](O[C@H]1OCCN(Cc2n[nH]nc2CN(C)C)[C@H]1c1ccc(F)cc1)c1cc(C(F)(F)F)cc(C(F)(F)F)c1
[10]
  Potency: 15.1 µM (active)
[1]
  Potency: 15.1 µM (active)
[2]
  Potency: inactive
CAOV3
  Potency: inactive
SKOV3
  Potency: inactive

## COc1cc(N2CCN(C(C)=O)CC2)ccc1Nc1ncc(Cl)c(Nc2ccc(N3CCN(C(C)=O)CC3)cc2OC)n1
[12]
  Potency: 20.6 µM (active)
[1]
  Potency: 5.35 µM (active)
[11]
  Potency: 49.4 µM (active)
[2]
  Potency: inactive
[13]
  Z-AUC: 0.859 (inactive)
[13]; measured here: PEO1 parental Z-AUC
  Z-AUC: 0.393
[13]; measured here: PEO4 Z-AUC
  Z-AUC: 0.132
NIH3T3
  Potency: 4.11 µM (active)

## Cc1cc(CN)cc(C)c1NC(=O)c1ccc(-c2cc(Cl)ccc2Cl)o1
[12]
  Potency: 20.6 µM (active)
[2]
  Potency: inactive
CAOV3
  Potency: inactive
SKOV3
  Potency: inactive

## CC1OC2O[C@H]3[C@@H](OCC(O)[C@H]3O)OC(=O)C34CCC(C)(C)CC3C3=CCC5C6(C)CC(O)C(OC7OC(CO)C(O)C(O)C7O[C@@H]7OC[C@H](OC(=O)CC(C)(O)CC(=O)OC1C(OC1OCC(O)C(O)C1O)C2O)[C@@H](O)[C@H]7O)C(C)(CO)C6CCC5(C)C3(C)CC4 (stereo partly drawn)
[2]
  Potency: inactive
NIH3T3
  max response: -22% (inactive)
CAOV3
  Potency: inactive

## CC1CCN(c2cc(NC(=O)c3ccccc3)ncn2)CC1
[12]
  Potency: 16.4 µM (active)
[10]
  Potency: inactive
[1]
  Potency: 9.52 µM (active)
CAOV3
  Potency: inactive
SKOV3
  Potency: inactive

## C=CC(=O)N1CCN(C(=O)c2cc(-c3cc(Cl)ccc3Cl)c(Cl)cc2OC)CC1
[10]
  Potency: 19 µM (active)
[1]
  Potency: inactive
[3]
  activity: -10.7%
[4]
  activity change, negative = inhibition: -11.4%
[5]
  activity: -31.6%
[6]
  activity: -2.64%
[2]
  Potency: inactive
NIH3T3
  max response: -20.9% (inactive)
